Test [1] has as its system PRMT1 (protein arginine N-methyltransferase 1). As to the kind of experiment: PRMT1 binders on small-molecule microarrays, primary screen, biochemical, small-molecule microarray, 635 nm fluorescence (AID 1088).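 Also: binding of Prmt1 protein to compounds spotted on small-molecule microarray slides.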 The conditions noted are these: small-molecule microarray binding, higher = more signal.
The nature of test [2]: yeast growth modulation, basal conditions, primary screen, YJM789 clinical isolate, OD600, 24 h (AID 1089).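 Also: growth of clinical yeast isolate S. cerevisiae YJM 789 seeded 1000 cells per well; test concentration not given here.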 The conditions noted are these: S. cerevisiae YJM789 growth, higher = more signal, called active from +8 up or from −8 down.
The nature of test [3]: fission yeast growth modulation, primary screen, strain 972, OD600, 24 h, no modulator (AID 1090).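 Also: basal condition with compound alone and no growth modifier present; test concentration not given here.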 Conditions: S. pombe 972 growth, higher = more signal, called active from +8 up or from −8 down.
The nature of test [4]: S. cerevisiae growth modulation with rapamycin, primary screen, strain BY4716, OD600, 96 h (AID 1091). Also: test concentration not given here. Conditions: higher = more signal, called active from +8 up or from −8 down.
Test [5] deals with Torsin-1A-interacting protein 2 (Homo sapiens) (UniProt Q8NFQ8). Nature of the test: LULL1 binders on small-molecule microarray, primary screen, cell lysate, human LULL1 lysate, 635/667 nm fluorescence (AID 1092).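 Also: probe is lysate of COS7 cells overexpressing human LULL1; score merges per-feature 667 nm fluorescence with signal-to-noise.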 Conditions: hLULL1 lysate binding, 635 nm fluorescence, higher = more signal.
Sequence of Torsin-1A-interacting protein 2 (Homo sapiens) (Q8NFQ8 whole entry, looked up): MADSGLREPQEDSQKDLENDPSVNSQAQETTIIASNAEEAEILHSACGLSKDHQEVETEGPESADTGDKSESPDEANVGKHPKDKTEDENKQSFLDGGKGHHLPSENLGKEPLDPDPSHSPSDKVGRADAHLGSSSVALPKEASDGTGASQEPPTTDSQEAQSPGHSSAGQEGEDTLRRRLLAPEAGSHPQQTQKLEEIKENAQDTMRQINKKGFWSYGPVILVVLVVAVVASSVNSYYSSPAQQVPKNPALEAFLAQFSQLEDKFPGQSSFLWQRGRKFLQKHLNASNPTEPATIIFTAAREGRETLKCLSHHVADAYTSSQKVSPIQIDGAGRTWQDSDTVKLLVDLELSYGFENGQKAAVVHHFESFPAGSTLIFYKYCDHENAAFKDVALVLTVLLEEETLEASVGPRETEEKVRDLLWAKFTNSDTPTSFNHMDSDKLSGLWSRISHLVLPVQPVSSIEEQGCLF
A short description of test [6]: E. coli growth modulation, two-sided OD650, primary screen, E. coli filamentation project, strain DRC41, 24 h (AID 1093).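 Also: MC1000 strain lacking acrAB efflux and sulA so SOS filamentation is blocked; test concentration not given here.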 The conditions noted are these: OD650, 24 h, higher = more signal, called active from +8 up or from −8 down.
Test [7] can be described thus: small-molecule microarray binders of probe aLefty2, primary screen, biochemical, biotinylated probe, 635/667 nm fluorescence (AID 1094).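 Also: score merges spot fluorescence near 667 nm with spot signal-to-noise ratio.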 Conditions: higher = more signal.
Test [8] concerns Noggin (protein binding on small-molecule microarray). Nature of the test: Noggin binders on small-molecule microarray, primary screen, biochemical, 635/667 nm fluorescence (AID 1095).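 Also: score merges 667 nm feature fluorescence with signal to noise over triplicate slides.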 The conditions noted are these: 635 nm fluorescence, higher = more signal.
Test [9] deals with Neurogenic locus notch homolog protein 3 (Homo sapiens) (UniProt Q9UM47). As to the kind of experiment: NOTCH3 binders on small-molecule microarray, primary screen, biochemical, 635/667 nm fluorescence (AID 1096). Conditions: NOTCH3 binding, 635 nm fluorescence, higher = more signal.
Sequence of Neurogenic locus notch homolog protein 3 (Homo sapiens) (Q9UM47 whole entry, looked up): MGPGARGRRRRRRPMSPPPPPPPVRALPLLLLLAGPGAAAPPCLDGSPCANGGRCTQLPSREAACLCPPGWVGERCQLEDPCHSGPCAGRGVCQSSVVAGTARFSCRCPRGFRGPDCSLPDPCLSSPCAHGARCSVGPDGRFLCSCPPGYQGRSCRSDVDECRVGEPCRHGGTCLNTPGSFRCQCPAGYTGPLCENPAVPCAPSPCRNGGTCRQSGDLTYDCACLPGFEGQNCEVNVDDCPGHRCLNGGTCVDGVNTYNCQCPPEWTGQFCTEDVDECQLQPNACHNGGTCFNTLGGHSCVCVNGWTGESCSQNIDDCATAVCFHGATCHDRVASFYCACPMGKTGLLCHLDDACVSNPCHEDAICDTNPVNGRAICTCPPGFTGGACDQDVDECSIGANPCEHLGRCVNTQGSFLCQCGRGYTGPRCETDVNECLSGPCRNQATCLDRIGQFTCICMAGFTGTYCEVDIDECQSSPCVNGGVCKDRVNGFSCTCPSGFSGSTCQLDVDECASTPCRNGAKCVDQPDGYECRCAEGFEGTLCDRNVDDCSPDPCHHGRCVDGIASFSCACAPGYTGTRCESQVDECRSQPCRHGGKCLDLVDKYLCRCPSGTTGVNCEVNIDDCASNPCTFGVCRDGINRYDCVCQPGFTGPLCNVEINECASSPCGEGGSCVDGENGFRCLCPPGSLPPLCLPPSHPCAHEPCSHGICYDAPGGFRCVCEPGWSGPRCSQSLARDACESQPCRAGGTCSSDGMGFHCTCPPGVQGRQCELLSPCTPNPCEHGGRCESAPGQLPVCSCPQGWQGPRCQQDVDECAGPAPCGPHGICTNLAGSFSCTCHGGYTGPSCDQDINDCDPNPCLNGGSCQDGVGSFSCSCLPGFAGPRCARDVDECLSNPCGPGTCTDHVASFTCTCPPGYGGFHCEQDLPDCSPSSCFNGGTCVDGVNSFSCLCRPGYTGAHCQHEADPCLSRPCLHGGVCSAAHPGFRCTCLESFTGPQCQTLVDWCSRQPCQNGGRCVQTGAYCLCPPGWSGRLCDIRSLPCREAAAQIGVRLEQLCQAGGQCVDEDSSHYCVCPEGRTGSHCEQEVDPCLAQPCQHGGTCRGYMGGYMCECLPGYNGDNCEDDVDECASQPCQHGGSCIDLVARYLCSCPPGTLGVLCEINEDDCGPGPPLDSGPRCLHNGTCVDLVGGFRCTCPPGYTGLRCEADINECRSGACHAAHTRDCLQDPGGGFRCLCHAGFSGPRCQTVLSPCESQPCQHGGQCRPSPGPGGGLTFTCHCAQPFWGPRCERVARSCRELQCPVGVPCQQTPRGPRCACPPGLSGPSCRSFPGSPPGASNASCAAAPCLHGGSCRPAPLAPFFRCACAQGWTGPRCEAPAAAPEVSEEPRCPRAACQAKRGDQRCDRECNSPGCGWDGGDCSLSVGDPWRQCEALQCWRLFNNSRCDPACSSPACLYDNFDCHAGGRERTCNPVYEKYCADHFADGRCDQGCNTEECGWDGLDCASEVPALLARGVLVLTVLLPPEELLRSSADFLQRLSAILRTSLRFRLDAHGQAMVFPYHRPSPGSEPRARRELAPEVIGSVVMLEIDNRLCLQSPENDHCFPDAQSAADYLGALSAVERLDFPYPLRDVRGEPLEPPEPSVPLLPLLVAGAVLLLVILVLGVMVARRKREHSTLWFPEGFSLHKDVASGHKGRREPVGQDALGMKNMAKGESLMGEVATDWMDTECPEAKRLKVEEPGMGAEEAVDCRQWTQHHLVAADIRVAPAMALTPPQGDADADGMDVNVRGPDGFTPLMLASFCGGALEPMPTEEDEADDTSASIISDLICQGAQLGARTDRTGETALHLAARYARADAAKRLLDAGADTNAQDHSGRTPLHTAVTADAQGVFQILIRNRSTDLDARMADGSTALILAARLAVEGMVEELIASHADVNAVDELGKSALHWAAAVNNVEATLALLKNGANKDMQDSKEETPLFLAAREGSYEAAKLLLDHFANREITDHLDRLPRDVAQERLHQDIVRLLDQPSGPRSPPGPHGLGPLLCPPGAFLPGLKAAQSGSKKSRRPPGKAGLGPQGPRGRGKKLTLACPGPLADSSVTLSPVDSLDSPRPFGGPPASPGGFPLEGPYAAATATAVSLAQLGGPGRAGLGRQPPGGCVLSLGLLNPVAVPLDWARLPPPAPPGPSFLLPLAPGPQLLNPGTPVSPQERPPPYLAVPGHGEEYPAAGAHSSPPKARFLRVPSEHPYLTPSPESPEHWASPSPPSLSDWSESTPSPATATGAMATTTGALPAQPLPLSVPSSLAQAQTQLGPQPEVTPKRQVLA
Test [10] in a line: small-molecule microarray binders of probe aEGFR, primary screen, biochemical, biotinylated probe, 635/667 nm fluorescence (AID 1097).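 Also: probe is a biotinylated anti-EGFR antibody binding compounds printed on slides; score combines fluorescence near 667 nm and signal to noise of each spot.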 Conditions: higher = more signal.
Test [11] concerns Plasmodium falciparum Sir2 (PF13_0152, Sir2A). Nature of the test: pfSir2 binders on small-molecule microarrays, primary screen, biochemical, small-molecule microarray, 635 nm fluorescence (AID 1098).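 Also: score merges spot fluorescence intensity with its signal-to-noise ratio.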 Conditions: small-molecule microarray binding, fluorescence 635 nm; higher = more signal.
A short description of test [12]: small-molecule microarray binders of probe aDKK1, primary screen, biochemical, biotinylated probe, 635/667 nm fluorescence (AID 1099).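 Also: score merges 667nm spot fluorescence with signal to noise across triplicate slides; reference of the scale not given here.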 The conditions noted are these: higher = more signal.
A short description of test [13]: small-molecule microarray binders of probe aCHRDL2, primary screen, biochemical, biotinylated probe, 635/667 nm fluorescence (AID 1100). The conditions noted are these: higher = more signal.
The nature of test [14]: splicing luciferase reporter signal modulators, primary screen, spliceosome inhibition project, cell-based, HEK293, splice +/- reporter (AID 1101).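 Also: HEK293 cells carrying a splicing-competent luciferase reporter gene; test concentration not given here.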 The conditions noted are these: luminescence, 24 h, higher = more signal, called active from +8 up or from −8 down.
The target of test [15] is Fibroblast growth factor 10 (Homo sapiens) (UniProt O15520). As to the kind of experiment: FGF10 binders on small-molecule microarrays, primary screen, biochemical, small-molecule microarray, 635 nm fluorescence (AID 1102). The conditions noted are these: FGF10 binding, fluorescence 635 nm, higher = more signal.
Sequence of Fibroblast growth factor 10 (Homo sapiens) (O15520 whole entry, looked up): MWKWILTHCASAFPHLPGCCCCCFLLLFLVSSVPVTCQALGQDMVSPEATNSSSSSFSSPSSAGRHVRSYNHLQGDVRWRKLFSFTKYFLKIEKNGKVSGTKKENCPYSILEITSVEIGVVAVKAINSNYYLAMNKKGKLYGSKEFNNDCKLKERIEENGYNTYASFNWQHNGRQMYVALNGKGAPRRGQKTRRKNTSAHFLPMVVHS
Test [16] relates to glycogen synthase kinase-3 (GSK3A per assay name; protocol says GSK3B). Nature of the test: GSK3 binders on small-molecule microarrays, primary screen, biochemical, small-molecule microarray, 635 nm fluorescence, GSK3A (AID 1103). Also: the record names both GSK3A and GSK3B. The conditions noted are these: small-molecule microarray binding, fluorescence 635 nm; higher = more signal.
The target in test [17] is Epidermal growth factor receptor (Homo sapiens) (UniProt P00533). Nature of the test: EGFR binders on small-molecule microarrays, primary screen, biochemical, small-molecule microarray, 635 nm fluorescence (AID 1104).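 Also: score merges 667 nm emission intensity with spot signal to noise over triplicate slides.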 Conditions: EGFR binding, higher = more signal.
Sequence of Epidermal growth factor receptor (Homo sapiens) (P00533 whole entry, looked up): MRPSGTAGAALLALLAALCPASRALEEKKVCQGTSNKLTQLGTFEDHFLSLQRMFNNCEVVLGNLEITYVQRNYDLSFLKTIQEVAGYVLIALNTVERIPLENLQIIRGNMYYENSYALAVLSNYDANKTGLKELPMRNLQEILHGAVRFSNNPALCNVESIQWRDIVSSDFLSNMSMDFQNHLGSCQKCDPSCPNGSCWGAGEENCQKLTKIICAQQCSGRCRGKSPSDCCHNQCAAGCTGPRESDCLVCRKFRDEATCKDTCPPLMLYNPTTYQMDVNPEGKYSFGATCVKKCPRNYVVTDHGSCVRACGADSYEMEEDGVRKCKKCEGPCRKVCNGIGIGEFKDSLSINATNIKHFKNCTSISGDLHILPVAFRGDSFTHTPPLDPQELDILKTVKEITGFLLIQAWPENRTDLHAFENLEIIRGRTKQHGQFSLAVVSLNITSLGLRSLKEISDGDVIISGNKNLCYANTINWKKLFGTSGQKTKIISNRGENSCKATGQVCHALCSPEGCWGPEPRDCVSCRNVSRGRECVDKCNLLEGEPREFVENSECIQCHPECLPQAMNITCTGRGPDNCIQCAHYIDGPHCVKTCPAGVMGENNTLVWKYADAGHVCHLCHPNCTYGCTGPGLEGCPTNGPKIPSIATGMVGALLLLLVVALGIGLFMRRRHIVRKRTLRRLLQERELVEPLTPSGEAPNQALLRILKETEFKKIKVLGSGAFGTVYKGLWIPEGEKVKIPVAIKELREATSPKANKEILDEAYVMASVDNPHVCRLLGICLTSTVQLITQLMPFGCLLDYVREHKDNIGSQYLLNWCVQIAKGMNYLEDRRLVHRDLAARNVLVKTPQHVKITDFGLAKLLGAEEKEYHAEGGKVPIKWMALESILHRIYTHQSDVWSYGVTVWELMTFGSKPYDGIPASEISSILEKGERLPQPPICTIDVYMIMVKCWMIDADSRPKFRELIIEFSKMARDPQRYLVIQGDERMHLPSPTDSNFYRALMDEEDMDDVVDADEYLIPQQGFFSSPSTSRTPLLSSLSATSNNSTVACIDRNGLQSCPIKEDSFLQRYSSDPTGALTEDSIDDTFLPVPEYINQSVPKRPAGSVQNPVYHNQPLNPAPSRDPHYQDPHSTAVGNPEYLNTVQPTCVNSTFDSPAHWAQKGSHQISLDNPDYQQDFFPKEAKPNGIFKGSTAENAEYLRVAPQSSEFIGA
Test [18] addresses Follistatin-related protein 3 (Homo sapiens) (UniProt O95633). As to the kind of experiment: FSTL3 binders on small-molecule microarrays, primary screen, biochemical, small-molecule microarray, 635 nm fluorescence (AID 1105).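 Also: score merges emission near 667 nm and signal to noise per printed spot across three slides.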 The conditions noted are these: FSTL3 binding, higher = more signal.
The target of test [19] is Dickkopf-related protein 1 (Homo sapiens) (UniProt O94907). As to the kind of experiment: DKK1 binders on small-molecule microarrays, primary screen, biochemical, small-molecule microarray, 635 nm fluorescence scan (AID 1106).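 Also: score merges emission near 667 nm with signal to noise over three replicate slides.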 The conditions noted are these: DKK1 binding, higher = more signal.
Sequence of Dickkopf-related protein 1 (Homo sapiens) (O94907 whole entry, looked up): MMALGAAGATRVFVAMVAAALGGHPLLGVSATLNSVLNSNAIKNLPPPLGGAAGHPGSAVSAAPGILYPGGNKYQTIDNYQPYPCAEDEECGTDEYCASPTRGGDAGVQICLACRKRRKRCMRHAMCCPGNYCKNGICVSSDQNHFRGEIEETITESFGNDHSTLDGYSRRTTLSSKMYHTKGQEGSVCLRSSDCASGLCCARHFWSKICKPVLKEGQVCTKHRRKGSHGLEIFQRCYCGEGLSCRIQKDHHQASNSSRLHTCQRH
The subject of test [20] is Inhibin beta A chain (activin A). As to the kind of experiment: INHBA (activin A) binders on microarrays, primary screen, biochemical, small-molecule microarray, 635 nm fluorescence scan (AID 1107).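 Also: mouse activin A protein probed at 4.33 µg/mL on printed slides; score merges bound-protein fluorescence near 667 nm with spot signal-to-noise.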 The conditions noted are these: small-molecule microarray binding, higher = more signal.

Molecules are shown by their SMILES. Calls of active or inactive are those of the source.

Sequence of Follistatin-related protein 3 (Homo sapiens) (O95633 whole entry, looked up): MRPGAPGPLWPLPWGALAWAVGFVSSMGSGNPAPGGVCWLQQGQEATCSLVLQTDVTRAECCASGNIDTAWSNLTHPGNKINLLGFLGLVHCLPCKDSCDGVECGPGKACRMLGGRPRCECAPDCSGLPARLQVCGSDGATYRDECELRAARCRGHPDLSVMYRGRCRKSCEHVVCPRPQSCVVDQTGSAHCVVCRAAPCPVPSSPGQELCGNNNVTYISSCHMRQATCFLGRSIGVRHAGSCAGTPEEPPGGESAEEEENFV

As to `CC(C)C(CO)N1C(=O)[C@@H]2C3C(=O)OCCC/C=C\[C@H]3OC23C=CCN(C(C)(C)C)C(=O)[C@@H]13` (stereo not given in full), the composite z-score in test [1] was -0.429; in [5] it was 0.895; in test [7], -0.259; in test [8], -0.733; in test [9], -0.354; in [10] it was -0.259. For the same molecule, the composite z-score is 1.2 in test [11]; -0.456 in [12]; -0.384 in [13]; -0.598 in test [15]; 0.0664 in test [16]; -0.44 in test [17]. The results for the composite z-score in test [18], in test [19] and in test [20] were -0.504, -0.268 and 1.05, respectively. Further, the z-score was 0.465 (inactive) in test [2]; -0.415 (inactive) in [3]; 0.0032 (inactive) in [4]; -0.787 (inactive) in [6]; 0.476 (inactive) in [14].
Consider `COc1ccc([Si](C)(C)[C@@H]2[C@@H](CC(=O)N(CCO)Cc3ccccc3)O[C@]3(C(=O)N(Cc4cccc(N5CCOC5=O)c4)c4ccccc43)[C@H]2C)cc1`, for which the composite z-score in test [1] was 1.55; in test [5], 1.96; in [7], -0.349; in [8], 0.726; in test [9] it was 0.733; in [10], -0.129. In addition, the composite z-score in test [11] is 1.07; in test [12], -0.178; in [13] it was -0.29; in test [15] it was 0.386; in [16], 0.688; in test [17], 0.41. The results for the composite z-score in test [18], in [19] and in [20] were 0.468, 0.291 and 0.523, respectively. In addition, the z-score in [2] is -0.757 (inactive); in test [3] it was -0.21 (inactive); in [4], 2.11 (inactive); in test [6], 1.37 (inactive); in test [14] it was -0.244 (inactive).
Regarding `C=CC[C@]1(C(=O)NCCN2CCOCC2)N=C(c2ccc(OCCCO)cc2)O[C@H]1c1ccccc1CN=[N+]=[N-]`, the composite z-score in test [1] was 1.4; in test [5], 1.64; in test [7], 0.298; in test [8], 0.641; in test [9], -1.35; in test [10], 0.159. The composite z-score in test [11] was found to be 0.817; in [12], 0.96; in test [13] it was 0.723; in test [15], 1.2; in [16] it was 0.703; in test [17] it was 0.409. For the same molecule, the values for the composite z-score in [18], in test [19] and in [20] were -0.0125, 1.54 and 1.57, respectively. Further, the z-score was -0.0011 (inactive) in test [2]; -1.77 (inactive) in test [3]; -0.744 (inactive) in [4]; 1.23 (inactive) in [6]; 0.346 (inactive) in [14].
As for `C=C(/C(=C/C[C@H](OC(C)=O)c1ccccc1OCCO)c1cc(C(=O)OC)ccc1OC)C(C)C`, the composite z-score in test [1] was 0.617; in test [5] it was 1.04; in [7] it was -0.141; in test [8] it was 0.295; in [9], -0.189; in test [10] it was 0.509. Also, the composite z-score in test [11] is 1.64; in test [12] it was -0.15; in test [13], -0.192; in test [15], 0.634; in [16], -0.122; in test [17], -0.167. Besides, the values for the composite z-score in [18], in test [19] and in [20] were 0.0218, -0.0716 and 0.721, respectively. Besides, the z-score in test [2] is 0.946 (inactive); in test [3], -1.2 (inactive); in test [4] it was -0.376 (inactive); in [6], 1.18 (inactive); in test [14] it was -0.736 (inactive).
`CN(C)CCCNC(=O)[C@@]1(c2ccc([N+](=O)[O-])cc2)CC(=O)N(CC23CC4CC(CC(C4)C2)C3)[C@@H]1c1ccc(CO)cc1I`: the composite z-score in test [1] was 1.53; in [5], 2.35; in [7], -0.182; in test [8], 1.75; in test [9], 1.06; in [10] it was 0.0209. The composite z-score was 1.59 in [11]; -0.0761 in test [12]; 0.407 in test [13]; 0.879 in test [15]; 0.556 in [16]; 0.555 in test [17]. The composite z-score was 1.34 in test [18], 1.08 in [19] and 0.0974 in test [20]. Also, the z-score in test [2] is -25.1 (active); in test [3] it was -18.6 (active); in [4], -2.21 (inactive); in [6], -6.64 (inactive); in [14] it was -0.854 (inactive).

The record behind these values is PubChem BioAssay.
